Potency and outcome data for 25 molecules are collected here from PubChem BioAssay (Tox21).

Assay [1] in a line: A CellTox Green Cytotoxicity Assay to monitor cytotoxicity in HEK293 cells - 32 hour (AID 1224881). Also: nearly all actives have a fitted effect of over 40% in size. Also: potency is read from the fitted curve at half-maximal effect. Particulars: CellTox Green fluorescence; series mostly up to 76.8 µM. In short, it runs like this: (§1)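 HEK293 cells premixed with CellTox Green dye were seeded at 600 cells/well and left 5 h at 37 C/5% CO2 before pin transfer of 23 nL compound in DMSO. Fluorescence from dye bound to dead-cell DNA was read during 40 h treatment.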

A short description of assay [2]: A CellTox Green Cytotoxicity Assay to monitor cytotoxicity in HepG2 cells - 0 hour (AID 1224882). Also: nearly all actives have a fitted effect of over 35% in size. Conditions: CellTox Green fluorescence; series mostly up to 76.8 µM. In short, it runs like this:
(§2)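 HepG2 cells were seeded together with the CellTox Green dye at 600 cells/well, left 5 h at 37 C/5% CO2, then given compounds in DMSO. Fluorescence from dye bound to dead-cell DNA was read repeatedly over 40 h of treatment at 37 C.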

Assay [3] can be described thus: A CellTox Green Cytotoxicity Assay to monitor cytotoxicity in HepG2 cells - 32 hour (AID 1224883). Also: nearly all actives have a fitted effect of over 50% in size. Also: potency is read from the fitted curve at half-maximal effect. Particulars: CellTox Green fluorescence; series mostly up to 76.8 µM. In short, it runs like this: as §2
Assay [4] is described as follows: A CellTox Green Cytotoxicity Assay to monitor cytotoxicity in HEK293 cells - 8 hour (AID 1224884). Also: nearly all actives have a fitted effect of over 35% in size. Also: potency is read from the fitted curve at half-maximal effect. Conditions: CellTox Green fluorescence; series mostly up to 76.8 µM. In short, it runs like this:
as §1

The nature of assay [5]: qHTS RealTime-Glo MT Cell Viability Assay in HepG2 cells - 16 hour (AID 1224885). Also: nearly all actives have a fitted effect of over 50% in size. Particulars: RealTime-Glo luminescence; series mostly up to 76.8 µM. In short, it runs like this: (§3)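 Viability was tracked continuously by NanoLuc luminescence from prosubstrate reduced by living HepG2 cells, at successive time points over 40 h of compound exposure. Cells with reagent were preincubated 5 h at 37 °C before compound addition.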
On the technique in general: In qHTS, concentration-response curves come from the screen itself.

Assay [6] can be described thus: A CellTox Green Cytotoxicity Assay to monitor cytotoxicity in HEK293 cells - 16 hour (AID 1224888). Also: nearly all actives have a fitted effect of over 35% in size. Also: potency is read from the fitted curve at half-maximal effect. Conditions: CellTox Green fluorescence; series mostly up to 76.8 µM. In short, it runs like this: as §1
Assay [7] is described as follows: A CellTox Green Cytotoxicity Assay to monitor cytotoxicity in HepG2 cells - 8 hour (AID 1224890). Also: nearly all actives have a fitted effect of over 45% in size. Also: potency is read from the fitted curve at half-maximal effect. Particulars: CellTox Green fluorescence; series mostly up to 76.8 µM. In short, it runs like this:
as §2

Assay [8] is described as follows: qHTS RealTime-Glo MT Cell Viability Assay in HEK293 cells - 8 hour (AID 1224887). Also: nearly all actives have a fitted effect of over 50% in size. Also: potency is read from the fitted curve at half-maximal effect. Particulars: RealTime-Glo luminescence; series mostly up to 76.8 µM. In short, it runs like this: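 HEK293 cells mixed with RealTime-Glo reagents (NanoLuc plus cell-permeant prosubstrate) at 600 cells/well, preincubated 5 h at 37 C/5% CO2, then given 23 nL compound in DMSO. Nonlytic luminescence from viable cells was read at 0, 8, 16, 24, 32 and 40 h.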

Assay [9] in a line: qHTS RealTime-Glo MT Cell Viability Assay in HepG2 cells - 0 hour (AID 1224889). Also: nearly all actives have a fitted effect of over 50% in size. Conditions: RealTime-Glo luminescence; series mostly up to 76.8 µM. In short, it runs like this:
as §3

Assay [10] can be described thus: qHTS RealTime-Glo MT Cell Viability Assay in HEK293 cells - 24 hour (AID 1224886). Also: nearly all actives have a fitted effect of over 50% in size. Also: potency is read from the fitted curve at half-maximal effect. Conditions: RealTime-Glo luminescence; series mostly up to 76.8 µM. In short, it runs like this: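 Viability tracked continuously by luminescence as live cells reduce a prosubstrate for NanoLuc; HEK293 cells preincubated 5 h, compound-treated at 37 C, and read at 0, 8, 16, 24, 32 and 40 h.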

The structures appear in SMILES notation. “And” between values parts separate entries of the source, which are not always exact repeats. Equal entries are not always repeated. Results filed as inconclusive are left out. Some compounds were tested as several samples or in several runs, with calls that do not always agree. The source made the active and inactive calls. Calls follow the shape of the dose curve; as a rule, active = well fitted curve in the direction sought with a large enough effect in the repeat runs; inconclusive = weak or mixed curves; inactive = no such curve, though single readings can be large; an effect the other way counts as inactive or inconclusive.

Take `CC(C)[C@@H](C(=O)O[C@@H](C#N)c1cccc(Oc2ccccc2)c1)c1ccc(Cl)cc1`: the Potency result in [1], in assay [2], in [3], in assay [4], in [5] and in assay [6] was “inactive” throughout. For the same molecule, the Potency result in assay [7] is “inactive”.

Take `CC(C)(C)CC(C)(C)c1ccc(O)cc1`: the Potency in [1] is 12.3 µM (active) and 19 µM (active); in assay [3], 27.5 µM (active) and 15.1 µM (active); in assay [4] it was 15.5 µM (active) and 12 µM (active); in assay [8], 34.7 µM (active); in assay [6], 21.9 µM (active) and 21.3 µM (active); in assay [7], 17.4 µM (active) and 10.7 µM (active). Moreover, the Potency entry in assay [2] is “inactive”. The molecule was classed as inactive in assay [9].

In the case of `COc1cc(CC#N)cc(OC)c1OC`, the Potency result in assay [1], in assay [2], in assay [3], in assay [4], in assay [5] and in assay [8] was “inactive” throughout. Besides, the Potency entry in assay [6] and in assay [7] was “inactive” in each case. The molecule was called inactive in assay [9].

On to `CCC(C)Cl` (configuration not stated), for which the Potency result in assay [1], in assay [2], in assay [3], in assay [4], in assay [5] and in assay [8] was “inactive” throughout. Besides, the Potency result in [6] and in assay [7] was “inactive” in each case. The call in assay [9] was inactive.

Consider `O=C(O)C(F)(F)C(F)(F)C(F)(F)C(F)(F)C(F)(F)C(F)(F)C(F)(F)C(F)(F)F`, for which the Potency result in assay [1], in [2], in assay [3], in [4], in assay [10] and in assay [8] was “inactive” in each case. Besides, the Potency result in assay [6] and in assay [7] was “inactive” in each case.

Regarding `O=C(O)C(F)(F)C(F)(F)C(F)(F)C(F)(F)C(F)(F)F`, the Potency result in [1], in assay [2], in assay [3], in assay [4], in [10] and in assay [8] was “inactive” each time. Besides, the Potency result in assay [6] and in [7] was “inactive” throughout. Also, the molecule was classed as inactive in assay [9].

For `C[C@]12CC[C@H]3[C@@H](CCC4=CC(=O)CC[C@@H]43)[C@@H]1CC[C@@H]2OC(=O)CCc1ccccc1`, the Potency result in assay [1], in assay [2], in assay [3], in assay [4], in assay [5] and in [8] was “inactive” throughout. Moreover, the Potency entry in assay [6] and in assay [7] was “inactive” in each case.

Regarding `CCCCCCCCn1sccc1=O`, the Potency in [1] is 55.1 µM (active) and 25.7 µM (active); in assay [3], 43.7 µM (active) and 22.9 µM (active); in [4] it was 36.3 µM (active); in [10] it was 12.3 µM (active) and 12.9 µM (active); in assay [8] it was 39 µM (active) and 40.8 µM (active); in assay [6], 51.3 µM (active). In addition, in [7], the Potency was 25.7 µM (active). Moreover, the Potency result in assay [2] is “inactive”.

For `C[Si](Cn1cncn1)(c1ccc(F)cc1)c1ccc(F)cc1`, the Potency entry in assay [1] is “inactive and 54.9 µM (active)”; in assay [3], 50.6 µM (active) and 49 µM (active); in assay [10], 25.4 µM (active) and 21.9 µM (active). The Potency result in [2], in [4], in [5], in assay [6] and in [7] was “inactive” each time. For the same molecule, the result in assay [9] was inactive.

For the molecule `Cc1nnc(-c2ccccc2)c(=O)n1N`, the Potency entry in assay [1], in assay [2], in assay [3], in assay [4], in assay [5] and in assay [8] was “inactive” each time. The Potency result in [6] and in assay [7] was “inactive” throughout. In assay [9], the call was inactive.

`O=P(OCC(Br)CBr)(OCC(Br)CBr)OCC(Br)CBr` (configuration not stated): the Potency result in assay [1], in assay [2], in [3], in [4], in assay [5] and in [6] was “inactive” each time. In addition, the Potency entry in assay [7] is “inactive”. In addition, the Potency in [8] is 24.9 µM (active). The result in assay [9] was inactive.

As for `O=C(O)COc1cc(Cl)c(Cl)cc1Cl`, the Potency result in assay [1], in assay [2], in [3], in [4], in assay [5] and in assay [8] was “inactive” each time. The Potency result in [6] and in [7] was “inactive” throughout.

Regarding `COC1=CC(=O)O[C@@H](/C=C/c2ccc3c(c2)OCO3)C1`, the Potency entry in assay [1], in assay [2], in assay [3], in [4], in assay [10] and in [8] was “inactive” in each case. For the same molecule, the Potency entry in assay [6] and in assay [7] was “inactive” in each case.

As to `OCCSSCCO`, the Potency result in [1], in assay [2], in assay [3], in [4], in assay [10] and in [8] was “inactive” each time. The Potency entry in assay [6] and in assay [7] was “inactive” each time. Besides, in assay [9], the molecule was called inactive.

For the molecule `CCCCC(CC)COC(=O)c1c(Br)c(Br)c(Br)c(Br)c1C(=O)OCC(CC)CCCC` (configuration not stated), the Potency result in assay [1], in assay [2], in [3], in assay [4], in assay [5] and in assay [8] was “inactive” each time. Also, the Potency result in [6] and in assay [7] was “inactive” throughout. Besides, the result in assay [9] was inactive.

For `CC(CC(C(N)=O)(c1ccccc1)c1ccccc1)N(C)C` (configuration not stated), the Potency entry in [1], in [2], in assay [3], in assay [4], in assay [5] and in assay [8] was “inactive” throughout. The Potency result in assay [6] and in assay [7] was “inactive” in each case. Besides, the result in assay [9] was inactive.

Regarding `CC(C)(C#N)C(C)(C)C#N`, the Potency entry in assay [1], in [2], in assay [3], in assay [4], in assay [10] and in assay [8] was “inactive” in each case. The Potency entry in assay [6] and in assay [7] was “inactive” throughout. Further, the molecule was called inactive in assay [9].

`C=CCOC(=O)C(C)(C)OC(=O)c1cc(-n2c(=O)cc(C(F)(F)F)n(C)c2=O)ccc1Cl`: the Potency result in assay [1], in assay [2], in assay [3], in [4], in [5] and in [6] was “inactive” in each case. In addition, in assay [7], the Potency result was “inactive”. Moreover, the Potency in [10] was 19.1 µM (active). Further, the result in assay [9] was inactive.

Turning to `O=C(N[C@H]1CN2CCC1CC2)c1ccc2c(c1)OCCO2`, the Potency result in [1], in assay [2], in assay [3], in assay [4], in assay [10] and in assay [8] was “inactive” throughout. In addition, the Potency entry in assay [6] and in [7] was “inactive” in each case. Moreover, the outcome in assay [9] was inactive.

For `Nc1ccccc1C(=O)OCC(O)CO` (configuration not stated), the Potency result in [1], in assay [2], in [3], in assay [4], in assay [5] and in assay [8] was “inactive” in each case. In addition, the Potency result in assay [6] and in assay [7] was “inactive” throughout. The molecule was called inactive in [9].

For the molecule `CC(C)(C)OOC(C)(C)CCC(C)(C)OOC(C)(C)C`, the Potency entry in [1], in assay [2], in assay [3], in assay [4], in [5] and in assay [8] was “inactive” each time. Moreover, the Potency result in [6] and in assay [7] was “inactive” each time. Further, the molecule was called inactive in assay [9].

As for `CCOP(=O)(SC(C)CC)N1CCSC1=O` (configuration not stated), the Potency result in assay [1], in assay [2], in assay [3], in assay [4], in assay [5] and in assay [8] was “inactive” throughout. Also, the Potency entry in assay [6] and in assay [7] was “inactive” throughout. The outcome in assay [9] was inactive.

As for `CCNC(=O)NC(=O)/C(C#N)=N/OC`, the Potency entry in assay [1], in assay [2], in [3], in assay [4], in assay [5] and in [8] was “inactive” throughout. The Potency result in assay [6] and in assay [7] was “inactive” throughout. Also, the molecule was classed as inactive in assay [9].

For the molecule `COC(=O)Cc1ccccc1`, the Potency entry in [1], in [2], in [3], in assay [4], in assay [10] and in assay [8] was “inactive” in each case. For the same molecule, the Potency result in [6] and in assay [7] was “inactive” throughout. Besides, the molecule was classed as inactive in assay [9].

For the molecule `CC(C)c1ccc(OP(=O)(Oc2ccc(C(C)C)cc2)Oc2ccc(C(C)C)cc2)cc1`, the Potency entry in [1], in assay [2], in [3], in assay [4], in assay [5] and in [8] was “inactive” in each case. Besides, the Potency entry in [6] and in assay [7] was “inactive” in each case. For the same molecule, the molecule was classed as inactive in assay [9].
